Experimental data taken from PubChem BioAssay (NCATS).
Inconclusive results are not listed. The source made the active and inactive calls. Unless noted, the call rests on the fitted dose curve; in most records, active means well fitted curve in either direction with a large enough effect (not every such curve was filed as active); inconclusive means small, poorly fitted or top-dose-only effect, or another doubt; inactive means flat fitted curve, though single readings scatter.

Tests used:
[1] = target: Lysosomal acid glucosylceramidase (Homo sapiens) (UniProt P04062); experiment: Glucocerebrosidase-p2 (AID 348; in the data active means potency below about 10 µM; further: potency means the concentration at half of the fitted maximal effect); settings: purified GBA, blue fluorogenic substrate, 40 min
Outline: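 Normal human glucocerebrosidase (0.2 nM) with blue fluorogenic substrate (80 uM final) in citrate/phosphate pH 5.9 with 10mM sodium taurocholate, 0.01% tween-20; 40 min RT, NaOH/glycine stop; fluorescence Ex 365/Em 440; AC50 from a titration from 0.6 nM upwards.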

[2] = AP1 Signaling Pathway (AID 357); settings: ME-180 AP-1-bla reporter, EGF-induced, beta-lactamase ratio, 5 h; at 7.69 µM (top of the series) unless noted;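 further: ME-180 reporter cells stimulated with EGF at its EC50 level; on the % scale 0 is the no-effect control and ±100 the full control effect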
Outline: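 In this screen, ME-180 cells in Opti-MEM with 0.5% dialyzed FBS received EC50 EGF and compound titrations for 5 h. AP-1 reporter beta-lactamase was detected via CCF4 ratio, giving AC50 for positive and negative modulators.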

[3] = NFAT Signaling Pathway (AID 444); settings: Jurkat NFAT-bla M1, carbachol, beta-lactamase ratio, 5 h; at 7.69 µM (top of the series) unless noted;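 further: carbachol stimulus at about its EC50 of 1 µM final; on the % scale 0 is the no-effect control and ±100 the full control effect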
Outline: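 Jurkat cells carrying an NFAT-driven β-lactamase reporter and co-transfected muscarinic M1 receptor were treated with compound plus carbachol (1 uM final, an EC50 level) for 5 h at 37 °C. CCF4 loading followed for 1 h at RT; 460/530 nm ratio gave %activity.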

[4] = Stat Signaling Pathway (AID 446); settings: ME-180 SIE beta-lactamase reporter, IL-6 stimulated, 5 h; at 7.69 µM (top of the series) unless noted;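 further: ME-180 cervical cancer cells given 40 pM IL-6 alongside compound; SIE-controlled beta-lactamase reporter measured as 460/530 nm FRET emission ratio; on the % scale 0 is the no-effect control and ±100 the full control effect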
Outline: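 Compound effects on IL-6-induced STAT reporter activity were measured in ME-180 cells. After overnight culture, cells were co-treated with 40 pM IL-6 for 5 hrs before beta-lactamase substrate loading at room temperature.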

[5] = target: Mitogen-activated protein kinase 10 (Mus musculus) (UniProt Q61831); experiment: JNK3 AlphaScreen Assay (AID 530); settings: JNK3 lysate, c-Jun phosphorylation; series mostly up to 57.1 µM;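 further: kinase came from lysate of stimulated human HepG2 cells; signal reports phosphorylation of biotinylated GST-cJun 1-79 at Ser73 with 10 µM ATP; on the % scale 0 is the no-effect control and ±100 the full control effect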
Outline: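 Biotinylated GST-cJun(1-79) served as substrate for JNK3 in HepG2 lysates stimulated with IL-1beta and TNF-alpha. ATP was 10 uM final, pH 7.6. Ser73 phosphorylation was quantified by AlphaScreen (680 nm excitation).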

[6] = target: 3',5'-cyclic-AMP phosphodiesterase 4B (Homo sapiens) (UniProt Q07343); experiment: qHTS Assay for Inhibitors of PDE-IV (AID 607; active means well fitted activation curve with a large enough effect in the main read-out, with a control signal flat, not every such curve was filed as active; further: % of control where 0% means no effect); settings: HEK293 ACTOne CNG channel cells, membrane potential fluorescence; series mostly up to 22.9 µM
Outline: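 ACTOne HEK293 cells carry a modified cAMP-gated CNG channel and express endogenous PDE4; plated 1000 cells/well, compounds up to 22.9 uM final. Membrane-potential dye fluorescence (ex 535/em 590) was read; parental cells received 10 uM forskolin + 100 uM RO 20-1724.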

[7] = qHTS Assay for Identification of Small Molecule Agonists for Hypoxia Response Element Signaling Pathway (AID 914; active means well fitted activation curve with a large enough effect in the signal ratio, with a control signal flat, not every such curve was filed as active; the % refers to the signal ratio; further: % of control where 0% means no effect); settings: ME-180 (cervical carcinoma) HRE-bla reporter, beta-lactamase ratio, CoCl2, 17 h; activation: stronger effect = higher value
Outline: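 HRE-bla ME-180 cells, overnight plating in Opti-MEM with 0.5% dialyzed FBS; cpd titration + EC50 CoCl2, 17 h, 37 degrees Celsius; CCF4 2.5 h RT; 460/530 nm ratio; AC50.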

[8] = qHTS Assay for Lipid Storage Modulators (AID 1519; calls by dose curve); settings: Drosophila S3 cells, BODIPY lipid droplet/cell ratio, laser cytometry, cells loaded with oleic acid; for activity change, negative = inhibition: at 57.5 µM (top of the series)
Outline: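 Cells seeded at 5,000 per well were treated with compounds over a concentration series and loaded with oleic acid (400 uM, as added). Lipid droplet fluorescence (488 nm excitation, 500-530 nm channel) was read by laser-scanning cytometry and normalized to 20 uM Triacsin C.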

[9] = Primary qHTS for small molecule stabilizers of the endoplasmic reticulum resident proteome: Secreted ER Calcium Modulated Protein (SERCaMP) assay (AID 1508630; active means well fitted inhibition curve with a large enough effect; further: on the % scale 0 is the no-effect control and ±100 the full control effect); settings: SH-SY5Y GLuc-SERCaMP (Gaussia luciferase released on ER calcium loss) secretion, thapsigargin, luminescence; series mostly up to 38.4 µM
Outline: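 The SH-SY5Y reporter protocol was run at 3 concentrations up to 38.3 uM (primary) or 11 concentrations (follow-up): 16 h compound, 100 nM thapsigargin for 4 h, then extracellular luciferase luminescence.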

[10] = target: Glucocorticoid receptor (Homo sapiens) (UniProt P04150); experiment: GR-EFC Redistribution (AID 451; calls by dose curve; further: potency means the concentration at half of the fitted maximal effect); settings: CHO-K1 GR-EFC translocation, beta-gal luminescence, 2 h
Outline: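 CHO-K1 cells stably expressing nuclear-localized β-gal enzyme acceptor and GR fused C-terminally to the enzyme donor fragment; ligand-driven nuclear translocation restores β-gal by complementation. Compounds titrated up to 46 uM final, 2 h at 37 °C; luminescence read.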

[11] = measured here: cell count channel max response
[12] = measured here: lipid channel max response

Glucocorticoid receptor (Homo sapiens), sequence (P04150 whole entry, looked up, the tested form may be a part): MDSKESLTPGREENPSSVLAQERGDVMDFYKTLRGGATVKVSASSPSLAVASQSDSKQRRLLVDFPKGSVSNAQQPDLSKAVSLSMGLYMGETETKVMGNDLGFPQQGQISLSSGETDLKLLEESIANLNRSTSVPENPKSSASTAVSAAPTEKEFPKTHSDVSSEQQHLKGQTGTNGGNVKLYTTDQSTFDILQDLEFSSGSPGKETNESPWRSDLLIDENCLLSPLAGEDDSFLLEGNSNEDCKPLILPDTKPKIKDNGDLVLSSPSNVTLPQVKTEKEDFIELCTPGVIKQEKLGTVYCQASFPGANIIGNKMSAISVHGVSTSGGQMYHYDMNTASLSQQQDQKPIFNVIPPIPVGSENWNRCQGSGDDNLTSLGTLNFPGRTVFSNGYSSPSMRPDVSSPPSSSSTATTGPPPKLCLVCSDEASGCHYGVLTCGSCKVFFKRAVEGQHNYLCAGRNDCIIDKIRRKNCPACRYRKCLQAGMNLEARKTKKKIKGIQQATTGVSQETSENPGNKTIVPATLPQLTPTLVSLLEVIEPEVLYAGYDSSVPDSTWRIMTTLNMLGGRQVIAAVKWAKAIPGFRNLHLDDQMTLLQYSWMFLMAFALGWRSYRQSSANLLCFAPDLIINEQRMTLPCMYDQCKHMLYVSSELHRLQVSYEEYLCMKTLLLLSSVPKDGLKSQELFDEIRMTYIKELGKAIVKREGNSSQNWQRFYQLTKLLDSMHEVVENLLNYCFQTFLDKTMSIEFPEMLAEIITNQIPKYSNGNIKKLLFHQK
Lysosomal acid glucosylceramidase (Homo sapiens), sequence (P04062 whole entry, looked up): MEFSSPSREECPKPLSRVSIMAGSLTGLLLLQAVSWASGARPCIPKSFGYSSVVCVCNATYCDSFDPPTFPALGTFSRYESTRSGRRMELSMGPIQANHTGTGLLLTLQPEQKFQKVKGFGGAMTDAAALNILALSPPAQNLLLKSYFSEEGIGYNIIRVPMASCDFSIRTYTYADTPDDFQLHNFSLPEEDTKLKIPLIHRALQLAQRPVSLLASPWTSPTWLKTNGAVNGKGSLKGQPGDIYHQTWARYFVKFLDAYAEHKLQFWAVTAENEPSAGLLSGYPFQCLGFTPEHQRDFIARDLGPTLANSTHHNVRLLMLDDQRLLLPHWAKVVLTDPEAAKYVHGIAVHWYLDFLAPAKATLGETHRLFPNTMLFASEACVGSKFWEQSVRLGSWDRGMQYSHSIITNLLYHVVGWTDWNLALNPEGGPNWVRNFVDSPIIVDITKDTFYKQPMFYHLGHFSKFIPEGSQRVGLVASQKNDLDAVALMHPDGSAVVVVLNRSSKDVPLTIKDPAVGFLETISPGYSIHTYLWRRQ
3',5'-cyclic-AMP phosphodiesterase 4B (Homo sapiens), sequence (Q07343 whole entry, looked up): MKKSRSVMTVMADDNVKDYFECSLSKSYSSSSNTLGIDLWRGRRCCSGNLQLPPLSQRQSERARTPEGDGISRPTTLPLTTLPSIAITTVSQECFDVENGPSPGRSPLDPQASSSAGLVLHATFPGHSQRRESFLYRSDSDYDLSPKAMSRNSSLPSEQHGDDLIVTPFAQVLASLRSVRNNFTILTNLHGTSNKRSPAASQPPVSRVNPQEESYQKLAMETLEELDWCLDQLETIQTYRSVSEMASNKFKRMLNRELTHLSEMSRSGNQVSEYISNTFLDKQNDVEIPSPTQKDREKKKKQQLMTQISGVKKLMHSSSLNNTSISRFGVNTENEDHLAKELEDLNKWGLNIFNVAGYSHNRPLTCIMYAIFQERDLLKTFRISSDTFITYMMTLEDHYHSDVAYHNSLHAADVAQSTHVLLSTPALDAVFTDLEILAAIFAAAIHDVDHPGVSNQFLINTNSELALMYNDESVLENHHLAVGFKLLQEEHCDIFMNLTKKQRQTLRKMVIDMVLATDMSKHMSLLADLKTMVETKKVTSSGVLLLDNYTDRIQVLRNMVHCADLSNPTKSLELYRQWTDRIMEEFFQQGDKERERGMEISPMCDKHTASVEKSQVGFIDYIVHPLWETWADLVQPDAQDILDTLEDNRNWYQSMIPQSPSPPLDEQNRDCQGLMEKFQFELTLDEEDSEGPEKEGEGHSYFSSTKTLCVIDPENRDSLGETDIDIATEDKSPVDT

COCC(=O)N1CCC2(CCN(Cc3nccs3)CC2)CC1
inactive: Potency [1] > 11.4 µM | activity change, negative = inhibition [2] 0.0953% | activity change, negative = inhibition [3] -2.93% | activity, negative = inhibition [4] 10% | Potency [5] | Potency [6] | activation [7] 14.8% | activity change, negative = inhibition [8] 2.2% | outcome [9]
9.94%: max response [8, 11]
16.3%: max response [8, 12]

N#Cc1ccc(CN2CCCC3(CCN(C(=O)c4ccco4)CC3)C2)cc1
-5.31%: max response [8, 11]
inactive: Potency [1] > 11.4 µM | activity change, negative = inhibition [2] -7.19% | activity, negative = inhibition [4] 4.81% | Potency [10] > 46 µM | Potency [5] | Potency [6] | activity change, negative = inhibition [8] -5.76% | outcome [9]
-10.9%: max response [8, 12]

O=C(c1cnccn1)N1CCC2(CCN(Cc3cc(C(F)(F)F)cc(C(F)(F)F)c3)CC2)CC1
15.1%: max response [8, 12]
13.6%: max response [8, 11]
inactive: Potency [1] > 11.4 µM | activity change, negative = inhibition [2] 6.25% | activity, negative = inhibition [4] -5.04% | Potency [10] > 46 µM | Potency [5] | Potency [6] | activity change, negative = inhibition [8] 2.5% | outcome [9]

COc1ccc(C(=O)N2CCC3(CC2)CN(c2ccc(-c4ccccc4)cc2)C3)cc1
inactive: Potency [1] > 11.4 µM | activity change, negative = inhibition [2] -5.62% | activity change, negative = inhibition [3] -9.07% | Potency [10] > 46 µM | Potency [5] | Potency [6] | activity change, negative = inhibition [8] -3.67% | outcome [9]
7.61%: max response [8, 12]
9.2%: max response [8, 11]

COc1ccccc1CN1CC2(CCN(C(=O)c3cccc(F)c3)CC2)C1
8.06%: max response [8, 11]
inactive: Potency [1] > 11.4 µM | activity change, negative = inhibition [2] -3.72% | activity, negative = inhibition [4] 0.108% | Potency [10] > 46 µM | Potency [5] | Potency [6] | activity change, negative = inhibition [8] 3.26% | outcome [9]
13.5%: max response [8, 12]

O=C(c1ccncc1)N1CCC2(CC1)CN(c1ccncc1)C2
-20.1%: max response [8, 11]
-17.6%: max response [8, 12]
inactive: Potency [1] > 11.4 µM | activity change, negative = inhibition [2] 6.26% | activity, negative = inhibition [4] 1.34% | Potency [10] > 46 µM | Potency [5] | Potency [6] | activity change, negative = inhibition [8] 1.59% | outcome [9]

COc1ccc(C(=O)N2CCC3(CC2)CN(CC(C)C)C3)cc1
inactive: Potency [1] > 11.4 µM | activity change, negative = inhibition [2] 1.62% | activity, negative = inhibition [4] 6.78% | Potency [10] > 46 µM | Potency [5] | Potency [6] | activity change, negative = inhibition [8] 3.28% | outcome [9]
16.1%: max response [8, 11]
21.1%: max response [8, 12]
